PMK inhibit: S. pneumoniae PMK inhibitors, primary screen, biochemical, mevalonate pathway, pilot trial included; phosphomevalonate kinase (Streptococcus pneumoniae D39); purified PMK, PK/LDH-coupled NADH absorbance 340 nm; inhibition, % at 10 µM; hit rate 0.49% among 65,000;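 active = top-ranked compounds by inhibition in the single 10 µM screen, taking a fixed number of the strongest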;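 note: 0% = full reaction with DMSO carrier and 100% = background rate without enzyme reaction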
A340 absorber: compound light absorbance at 340 nm, profiling panel, artefact control, biochemical, MLSMR library, data from PS, PMK, MK assays; AID 708, 2007; 65,000 tested, under 10 active; fold change at 10 µM; compound absorbance at 340 nm, fold over control;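 active = at 10 µM dose, initial 340 nm absorbance at least 2 fold that of control wells; inactive = change under 2 fold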;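 note: initial absorbance extrapolated from kinetic A340 decline of NADH oxidation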
Fluor 339 460: intrinsic fluorescence of library compounds, ex339/em460 – biochemical, MLSMR library, data from DPM-DC assay, artefact control, profiling panel; compound autofluorescence, ex339/em460 nm, NADH buffer; hits give high values; 1 = no-compound wells, NADH background; fluorescence fold increase at 10 µM; hit rate 5.5% among 65,000; AID 709, 2007;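 active = at 10 µM, mean starting fluorescence two-fold or more over control wells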;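 note: signal is the first read of a kinetic run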
DPM-DC inhibit: S. pneumoniae DPM-DC inhibitors, primary screen, biochemical, PK/LDH-coupled NADH fluorescence | diphosphomevalonate decarboxylase (Streptococcus pneumoniae D39) | purified DPM-DC | calls only at 10 µM | hit rate 0.49% among 65,000 | AID 556, 2006;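 active = the 320 compounds with the highest percent inhibition in the single-dose primary screen, excluding strongly autofluorescent ones, cut at about 32% in these data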;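 note: kinetic rate of NADH fluorescence loss reporting ADP formed by the decarboxylase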
NADH coupling: inhibitors of PK/LDH coupling enzymes, profiling panel, artefact control, biochemical, MLSMR library. coupled PK/LDH NADH assays, four targets. IC50, µM (series often up to 10 µM), for the others: at the top dose inhibition. hit rate 0.02% among 65,000;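 active = single-dose screening hits from any of four coupled enzyme assays that gave an IC50 when retested across doses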;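 note: the DPM-DC format reads NADH fluorescence rather than 340 nm absorbance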
MK inhibit: S. pneumoniae MK inhibitors, primary screen, biochemical, PK/LDH-coupled NADH absorbance. AID 555, 2006. hit rate 0.48% among 65,000. purified MK, PK/LDH-coupled NADH absorbance 340 nm. mevalonate kinase [Streptococcus pneumoniae D39]. inhibition, % at 10 µM;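 active = ranked among the strongest by inhibition in the single 10 µM screen, a fixed top-ranked set picked for dose follow-up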
An asterisk follows results filed as active; i = inactive; · = not tested or not shown; + = active, no number. Compounds with a hit are over-represented: about 6.8% of the library has one in this group of screens.

SMILES	PMK inhibit	A340 absorber	Fluor 339 460	DPM-DC inhibit	NADH coupling	MK inhibit
COCCNc1oc(-c2ccc(C)cc2)nc1C#N	7	1	2.5*	·	3%	0
COc1ccccc1-c1nnc(SCCN2CCOCC2)n1-c1ccc(C)cc1	0	1.1	1.1	i	0%	0
Cc1cccn2c(=O)c3cc(C#N)c(=NC(=O)c4ccncc4)n(Cc4ccco4)c3nc12	13	1	2.7*	·	3%	11
Cc1ccc2c(c1)c1ncnc(N3CCN(c4ccccc4)CC3)c1n2C	0	1	1.9	i	2%	6
CN1Cc2sc(N)c(C#N)c2CC1(C)C	0	1.1	1.7	i	2%	7
O=C(CCSc1nc(-c2ccc3c(c2)OCO3)cc(C(F)(F)F)n1)NCc1ccco1	28*	1.1	2.2*	·	17%	5
CCNC(=O)c1cc2c(=O)n3cccc(C)c3nc2n(CCc2ccccc2)c1=N	0	1.1	2.3*	·	5%	9
COc1ccc2nc(Nc3nc(C)c(C(C)=O)s3)sc2c1	11	1	2*	i	7%	9
Cn1c(=O)oc2cc(S(=O)(=O)N3CCCC(C(=O)NCc4ccc5c(c4)OCO5)C3)ccc21 (centres undefined)	6	1	1.1	i	4%	5
CC1CCN(CCCNC(=O)c2coc3nc4ccccc4nc23)CC1	10	1	3.4*	·	3%	7
O=C(O)CCn1nnc(-c2cccs2)n1	13	0.95	0.4	+	26%	0
COc1cc(CN2CCN(C(=O)CC(C)C)CC2)cc(OC)c1OC	12	1	1.1	i	21%	52*
COc1cc2ccccc2cc1C(=O)Nc1cccnc1	0	1.1	1.3	i	0%	0
CN1CCN(CCCNC(=O)C2CCN(c3nnc(-n4cccc4)s3)CC2)CC1	9	0.98	0.99	i	6%	10
COc1ccc(CN2CCN(C(=O)c3cccs3)CC2)cc1Br	13	1.1	1.1	i	21%	49*
COc1ccc(C(=O)N2CCc3cc(OC)c(OC)cc3C2)cc1OC	6	1.1	1.1	i	3%	4
Nc1cccc(-c2nc3ccccc3[nH]2)c1	0	0.99	2.2*	·	2%	3
CCOc1ccccc1NC(=O)C1CCN(S(=O)(=O)c2c(C)noc2C)CC1	10	1.1	1.1	i	3%	0
Cc1ccc(C(c2nnnn2CC2CCCO2)N2CCN(C(=O)c3ccco3)CC2)cc1 (centres undefined)	32*	0.97	0.83	i	15%	0
Cc1oc2ccc(O)c(CN3CCOCC3)c2c1C(=O)c1ccc(Cl)cc1	13	1.1	1.1	i	8%	10
CCOC(=O)CCCCC(=O)c1[nH]c(=O)[nH]c1Cn1cnc2ccccc21	8	1.1	1.1	i	6%	5
Cc1cc(NCCCN2CCOCC2)n2nc(C)c(-c3ccccc3)c2n1	13	1	1.5	i	11%	10
N#Cc1cc2cc3c(cc2nc1N1CCOCC1)OCO3	10	1.1	3.8*	·	5%	0
COc1ccccc1-c1coc2c(CN3CCN(C)CC3)c(O)ccc2c1=O	0	1.1	2.2*	·	3%	5
CCS(=O)(=O)N1CCC(C(=O)NCCc2ccccc2)CC1	25*	1	1.1	i	8%	0
Cc1nnc(NS(=O)(=O)c2ccc(N)cc2)s1	2	0.99	1.1	i	1%	6
O=C(NCCCO)c1ccc2[nH]c3ccccc3c2c1	10	1	2.7*	i	11%	2
CC(C)CC(=O)Nc1cccc(-c2nc3ccccc3o2)c1	2	1	1.2	i	3%	6
c1ccc2c(c1)[nH]c1c(N3CCN(C4CCCCC4)CC3)ncnc12	0	1.1	2.3*	·	5%	9
N#Cc1nc(-c2ccccc2Cl)oc1NCc1ccco1	3	1	1.3	i	3%	5

Screening data from PubChem BioAssay.
